HT1080NT lethal: kills 2HG-producing HT-1080-NT fibrosarcoma cells. HT-1080-NT fibrosarcoma viability, CellTiter-Glo ATP luminescence, 48 h. Potency, µM (doses to about 46.1 µM), without a hit: top-dose activity, negative = less viability, actives largely listed as cytotoxic. hit rate 1.6% among 360,000;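 note: NT is the 2HG producing partner of a matched IDH1 knockdown line; potency is the fitted concentration of half-maximal effect; 0% = DMSO-treated cells and -100% = media-only wells without cells; nearly all actives have a fitted effect of over 55% in size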
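Luminescent CellTiter-Glo readout after 48 hours of compound exposure at 37 degrees C defined viability of HT-1080-NT cells. Activity was normalized to DMSO wells and cell-free media wells; concentration-response curves were fitted and assigned curve classes.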
DT40 TDP1 CPT: DT40-hTDP1 cell growth loss with CPT; hit rate 12% among 420,000; chicken DT40 Tdp1-/-;hTDP1 cells + 20 nM CPT, ATP luminescence, 48 h; Potency, µM (series often up to 46.2 µM), for inactives: at the highest dose activity change, negative = growth inhibition, most hits filed as inhibitors; note: potency is the fitted concentration of half-maximal effect; nearly all actives have a fitted effect of over 55% in size
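Chicken DT40 Tdp1-/- cells complemented with human TDP1, 400 cells/well, exposed to compounds plus 20 nM camptothecin for at least 48 h at 37 C; viability read as ATP content by CellTiter-Glo luminescence.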
IL1B secr inh: inhibitors of inflammasome signaling (IL-1 beta secretion) | THP-1 LPS/ATP IL-1B secretion, AlphaLISA, 16 h; active compounds read low | hit rate 4.7% among 360,000 | activity change, % at 57.5 µM; in the data active = activity change below about -50%; inconclusive = mostly about -30% to -49%
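Secreted IL-1B measured by AlphaLISA bead assay after 16 h compound exposure of THP-1 cells; compounds (final up to 57.5 uM) added 1 h before LPS (250 ng/mL) and ATP (1.25 mM) stimulation; lower signal means less secretion.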
HT1080 IDH1KD tx: toxicity to HT-1080 IDH1 knockdown cells (counter line); HT-1080 IDH1 knockdown viability, ATP luminescence, 48 h; Potency, µM (titrated, usually from 46.1 µM), inactives show top-dose activity, negative = toxicity, actives largely listed as cytotoxic; hit rate 2% among 360,000;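 note: potency is the fitted concentration of half-maximal effect; 0% = DMSO wells and -100% = cell-free medium wells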
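After a 2 h attachment period, IDH1KD HT-1080 cells took pin-transferred compound for 48 h at 37 °C; ATP-based luminescence after 10 min room-temperature reagent incubation reported viability.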
DT40 TDP1 no CPT: qHTS for Inhibitors of human tyrosyl-DNA phosphodiesterase 1 (TDP1): qHTS in cells in absence of CPT; DT40 Tdp1-/- hTDP1 cells, no CPT, ATP luminescence, 48 h; Potency, µM (doses to about 46.2 µM), for inactives: at the top dose activity change, negative = growth inhibition, hits mostly inhibitors; hit rate 15% among 420,000; note: potency is the fitted concentration of half-maximal effect; nearly all actives have a fitted effect of over 55% in size
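Readout: luminescence from CellTiter-Glo after 30 min in the dark at RT. Cells: DT40 Tdp1-/- with stable hTDP1, 400/well. Exposure: compounds alone, ≥48 hr, 37 °C.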
ELG1 repair inh: inhibitors of ELG1-dependent DNA repair in HEK293T cells; HEK293T ELG1-luciferase reporter, luminescence, 16 h; DNA damage induced by 5-fluorouridine; Potency, µM (top dose mostly 46.1 µM), for the others: at the highest dose activity change, negative = inhibition, actives largely listed as inhibitors; hit rate 2.3% among 330,000; AID 504467; note: potency is the fitted concentration of half-maximal effect; nearly all actives have a fitted effect of over 55% in size
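HEK293T cells expressing luciferase-tagged ELG1 (2,000/well) received 5-Fluorouridine plus compound or DMSO for 16 hr at 37 °C. Luciferase was read by ONE-Glo luminescence after 30 min at room temperature.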
Active calls of the source: *. Compounds with a hit are over-represented: about 19% of the library has one in this group of screens. Unless noted, calls come from the whole dose curve; as a rule, active = well fitted curve in the direction sought with a large enough effect; inconclusive = small, poorly fitted or top-dose-only effect, or another doubt; inactive = no such curve, though single readings can be large; an effect the other way counts as inactive or inconclusive. Unless noted, % is set by controls: 0 for no effect and ±100 for the full control effect.

Screening CC(=O)C1=CCC(c2ccccc2)N(S(=O)(=O)c2ccccc2C)C1 (configuration not stated) returned HT1080NT lethal -8%, DT40 TDP1 CPT inconclusive, IL1B secr inh 9, HT1080 IDH1KD tx -17% and DT40 TDP1 no CPT 21µM*.
For O=C(N/N=C/c1ccc(Cl)c([N+](=O)[O-])c1)c1cc(-c2ccc3c4c(cccc24)CC3)n[nH]1 the results were HT1080NT lethal 5.2µM*, DT40 TDP1 CPT -28%, IL1B secr inh inconclusive, HT1080 IDH1KD tx 8.2µM*, DT40 TDP1 no CPT inconclusive and ELG1 repair inh inconclusive.
`COc1ccc2cc(S(=O)(=O)N3CCCC3)ccc2c1` gave HT1080NT lethal -25%, DT40 TDP1 CPT -4%, IL1B secr inh -13, HT1080 IDH1KD tx -12%, DT40 TDP1 no CPT inconclusive and ELG1 repair inh 14%.
CC(=O)Nc1ccccc1-c1ccccc1[N+](=O)[O-] was read as HT1080NT lethal 4%, DT40 TDP1 CPT 7%, IL1B secr inh -3, HT1080 IDH1KD tx -2% and DT40 TDP1 no CPT -10%.
Screening O=C1c2ccccc2C(=O)N1CCCCc1cn(C[C@H]2CC[C@H](Cn3cc(CCCCN4C(=O)c5ccccc5C4=O)nn3)O2)nn1 returned HT1080NT lethal 3%, DT40 TDP1 CPT inconclusive, IL1B secr inh -7, HT1080 IDH1KD tx 2%, DT40 TDP1 no CPT 21µM* and ELG1 repair inh 8.2µM*.
For Cc1cccc(N2CCN(C(=O)CCNS(=O)(=O)c3ccc4c(c3)CCN4C(=O)C3CC3)CC2)c1C the results were DT40 TDP1 CPT 18µM* and DT40 TDP1 no CPT 18µM*.
Screening CN(CC(=O)Nc1ccccc1Br)C(=O)CN1CCN(Cc2cccc(Cl)c2)CC1 returned HT1080NT lethal 0%, DT40 TDP1 CPT inconclusive, IL1B secr inh -12, HT1080 IDH1KD tx 0%, DT40 TDP1 no CPT inconclusive and ELG1 repair inh 18µM*.
CCOC(=O)c1ccc(-n2c(=O)[nH]c3ccccc3c2=O)cc1 was read as HT1080NT lethal 20%, DT40 TDP1 CPT -14%, IL1B secr inh -60*, HT1080 IDH1KD tx 11%, DT40 TDP1 no CPT -14% and ELG1 repair inh inconclusive.
`CCOC(=O)C1=C(C)NC2=C(C(=O)C(C(=O)OCC)C(c3ccco3)C2)C1c1ccccc1C` (configuration not stated) gave DT40 TDP1 CPT 20µM* and DT40 TDP1 no CPT 22µM*.
`O=C(CNC(=O)c1ccc(Cl)cc1Cl)OCc1nnc(-c2ccccc2)o1` gave HT1080NT lethal 11%, DT40 TDP1 CPT 14%, IL1B secr inh 11, HT1080 IDH1KD tx 3%, DT40 TDP1 no CPT -5% and ELG1 repair inh 22%.
`Cc1ccc2c(CN3CCN(S(=O)(=O)c4ccc5c(c4)OCCO5)CC3)cc(=O)oc2c1C` gave HT1080NT lethal 1%, DT40 TDP1 CPT inconclusive, IL1B secr inh 28, HT1080 IDH1KD tx -3%, DT40 TDP1 no CPT inconclusive and ELG1 repair inh 15µM*.
O=C(N/C=C/n1cnc2cc(C(F)(F)F)ccc21)c1ccccc1 was read as HT1080NT lethal 0%, DT40 TDP1 CPT 3%, IL1B secr inh -5, HT1080 IDH1KD tx -4%, DT40 TDP1 no CPT 6% and ELG1 repair inh 4%.
O=C(CSc1nnc(COc2ccccc2)o1)Nc1cc(C(F)(F)F)ccc1Cl was read as DT40 TDP1 CPT -24% and DT40 TDP1 no CPT 6%.
For CC(C)(C)Nc1ncnc2sc(-c3ccccc3)cc12 the results were HT1080NT lethal -26%, DT40 TDP1 CPT 26µM*, IL1B secr inh -17, HT1080 IDH1KD tx -29%, DT40 TDP1 no CPT 23µM* and ELG1 repair inh inconclusive.
Screening O=C(O)[C@H](CC(=O)N1C[C@H]2CCCC[C@H]2C1)Cc1ccccc1 returned DT40 TDP1 CPT 14% and DT40 TDP1 no CPT -1%.
Screening CS/C(N)=N/N=C/c1cc(Br)cc(Br)c1O returned HT1080NT lethal 0%, DT40 TDP1 CPT inconclusive, IL1B secr inh 0, HT1080 IDH1KD tx -6%, DT40 TDP1 no CPT 16µM* and ELG1 repair inh 1%.
For CCOC(=O)C(=O)C1(C(=O)OCC)Oc2cc(OC)cc(OC)c2C(=O)C1c1ccccc1 (configuration not stated) the results were DT40 TDP1 CPT -2% and DT40 TDP1 no CPT -9%.
COc1ccccc1NC(=O)Cc1nn(C)c(=O)c2ccccc12 was read as HT1080NT lethal 4%, DT40 TDP1 CPT 16µM*, IL1B secr inh 3, HT1080 IDH1KD tx -6%, DT40 TDP1 no CPT 8.2µM* and ELG1 repair inh -26%.
For O=C(O)CCN1C(=O)/C(=C\c2cccc(Oc3ccccc3)c2)SC1=S the results were HT1080NT lethal -6%, DT40 TDP1 CPT 2%, IL1B secr inh 16, HT1080 IDH1KD tx -29%, DT40 TDP1 no CPT 5% and ELG1 repair inh 27%.
For COC(=O)[C@@]12C[C@@H](CC(=O)NCCc3ccccc3OC)C(=O)N(Cc3ccco3)C1=CCC(C)(C)C2 the results were HT1080NT lethal inconclusive, DT40 TDP1 CPT inconclusive, IL1B secr inh -13, HT1080 IDH1KD tx inconclusive and DT40 TDP1 no CPT inconclusive.
`NC(=O)c1ccccc1OCC(=O)c1ccc(Cl)cc1` gave HT1080NT lethal -1%, DT40 TDP1 CPT -32%, IL1B secr inh -57*, HT1080 IDH1KD tx -1%, DT40 TDP1 no CPT inconclusive and ELG1 repair inh 7%.
CC(=O)OC1CC(OC(C)=O)[C@]2(C)C(CC(=O)[C@]3(C)C2CC[C@@]2(C)C(C(=O)O)OC(=O)C4OC423)C1(C)C (some centres not stated) was read as DT40 TDP1 CPT 6% and DT40 TDP1 no CPT 3%.
C/C(Cn1cnc([N+](=O)[O-])n1)=N\NC(=O)c1cccnc1 was read as HT1080NT lethal 7%, DT40 TDP1 CPT 7%, IL1B secr inh 20, HT1080 IDH1KD tx 7%, DT40 TDP1 no CPT 7% and ELG1 repair inh 5%.
`CCc1nnc(NC(=O)CSc2ccc(-c3ccc(-n4cccn4)cc3)nn2)s1` gave HT1080NT lethal 2%, DT40 TDP1 CPT -19%, IL1B secr inh 3, HT1080 IDH1KD tx 5%, DT40 TDP1 no CPT -17% and ELG1 repair inh inconclusive.

Screening results (PubChem BioAssay)
